# Screening results (PubChem BioAssay)
# HTT cytoprotect = cytoprotection in Huntington HTT-Q103 PC12 cell model. PC12 HTT-Q103 induced, cytoprotection, ATP luminescence, 40 h. AID 1471. Potency, µM (series often up to 56.4 µM), without a hit: cytoprotection (ATP increase), hits mostly activators. 0.14% of 230,000 active; further: % of control where 0% means no effect; nearly all actives have a fitted effect of over 45% in size
#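 Compounds were screened for protection of PC12 cells against cell death after tebufenozide induction (100 nM final) of mutant Huntingtin exon 1 (Q103) fused to GFP.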
# HepG2 tox-1 = HepG2 cytotoxicity, counter-screen for TGF-b inhibitors. HepG2 CAGA-GFP viability, ATP luminescence, 18 h. Potency, µM (top dose mostly 46.1 µM), inactives show at the top dose activity change, negative = cytotoxicity, most hits filed as cytotoxic. 0.76% of 410,000 active. AID 588856
#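 HepG2 CAGA-GFP cells (1000/well, DMEM with 1% FBS) received compound, then TGF-beta at 500 pg/mL final, and were incubated 18 hours at 37 degrees C. Viability was read by CellTiter-Glo luminescence. Media-only wells were set as complete cell-killing and DMSO as no toxicity.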
# ATXN2 expr inh = inhibitors of ATXN2 expression. HEK-293 ATXN2-luciferase reporter, luminescence, 24 h. Potency, µM (top dose mostly 57 µM), for inactives: top-dose activity change, negative = inhibition, most hits filed as inhibitors. 0.72% of 360,000 active. AID 1745845; further: on the % scale 0 is the no-effect control and ±100 the full control effect; nearly all actives have a fitted effect of over 55% in size
#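 ATXN2-luciferase reporter cells (luciferase flanked by upstream and downstream ATXN2 gene portions) were treated 24 h at 37 °C with compounds at up to 57 uM. SteadyGlo luminescence gave expression; GF-AFC fluorescence gave viability.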
# ATXN viability = cell viability loss in ATXN counter-screen | Potency, µM (highest dose often 56.7 µM), hits mostly cytotoxic | S2 cells (HEK-293 line with an ATXN2-luciferase reporter) viability, CellTiter-Fluor protease fluorescence, 24 h | 0.49% of 400,000 active; further: nearly all actives have a fitted effect of over 40% in size
# TGFb SMAD3 inh = inhibitors of TGF-b signaling; AID 588855; Potency, µM (titrated, usually from 46.1 µM), without a hit: at the highest dose activity, negative = inhibition, most hits filed as inhibitors; HepG2 CAGA-GFP TGF-b/SMAD3 reporter, GFP fluorescence, 18 h; TGF-beta stimulated, 500 pg/mL final; 1.2% of 410,000 active; further: on the % scale 0 is the no-effect control and ±100 the full control effect; nearly all actives have a fitted effect of over 65% in size
#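 HEPG2 CAGA-GFP cells (1000/well, DMEM with 1% FBS) were pre-incubated 2 h at 37 degrees C, given compound by pin tool, then stimulated with TGF-beta at 500 pg/mL final for 18 h before per-cell GFP fluorescence imaging.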
# HTT aggregate = inhibitors of mutant huntingtin aggregate formation in PC12 cells; 1.1% of 220,000 active; AID 1688; PC12 HttQ103-GFP aggregates, Acumen cytometry, 40 h; Potency, µM (top dose mostly 46.1 µM), inactives show top-dose activity change, negative = inhibition, usual class: inhibitors; further: on the % scale 0 is the no-effect control and ±100 the full control effect; nearly all actives have a fitted effect of over 60% in size
#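 PC12/HTTQ103-GFP, ecdysone-inducible; teb 100 nM; cpd qHTS titration; GFP aggregates read on laser cytometer, Ex 488/Em 500-530 nm.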
# TGFb confirm = confirmation of TGF-b signaling inhibitors in HepG2 reporter cells | HepG2 CAGA-GFP TGF-b reporter, GFP fluorescence, 18 h; cells stimulated with TGF-beta, 500 pg/mL | 63% of 1,600 active | shares compounds with TGFb SMAD3 inh | AID 720534 | Potency, µM (doses to about 46.1 µM), without a hit: at the highest dose activity, negative = inhibition, actives largely listed as inhibitors; further: on the % scale 0 is the no-effect control and ±100 the full control effect; nearly all actives have a fitted effect of over 65% in size
# HepG2 tox-2 = toxic to HepG2 cells in TGF-b counterscreen; shares compounds with TGFb SMAD3 inh; HepG2 CAGA-GFP viability, ATP luminescence, 18 h; cells stimulated with TGF-beta, 500 pg/mL; Potency, µM (doses to about 46.1 µM), inactives show at the highest dose activity, negative = cytotoxicity, usual class: inhibitors; 27% of 1,600 active; further: on the % scale 0 is the no-effect control and ±100 the full control effect; nearly all actives have a fitted effect of over 70% in size
# CCL64 TGFb inh = orthogonal confirmation of TGF-b inhibitors in CCL64 cells; CCL64 CAGA-GFP reporter, TGF-b stimulated, GFP fluorescence, 18 h; Potency, µM (doses to about 46.1 µM), without a hit: top-dose activity, negative = inhibition, actives largely listed as inhibitors; shares compounds with TGFb SMAD3 inh; 41% of 1,600 active; further: nearly all actives have a fitted effect of over 65% in size
# COP TGFb inh = blocks TGF-b signaling in HepG2 COP reporter; shares compounds with TGFb SMAD3 inh; HepG2 COP-GFP TGF-b reporter, GFP fluorescence, 18 h; cells stimulated by added recombinant TGF-beta; Potency, µM (doses to about 46.1 µM), for inactives: top-dose activity, negative = inhibition, most hits filed as inhibitors; 3% of 1,600 active; AID 720537; further: nearly all actives have a fitted effect of over 70% in size
# The depositor's hits bear a star; i = inactive; ? = inconclusive; . = no result shown; [ ] = dose if it differs, or a comment. Hits are enriched below; roughly 2.8% of the tested compounds scored in any of these assays. The call rests on the fitted dose curve; in most records, active means well fitted curve in the direction sought with a large enough effect; inconclusive means small, poorly fitted or top-dose-only effect, or another doubt; inactive means no such curve, though single readings can be large; an effect the other way counts as inactive or inconclusive. Potency means the concentration at half of the fitted maximal effect.
SMILES,HTT cytoprotect,HepG2 tox-1,ATXN2 expr inh,ATXN viability,TGFb SMAD3 inh,HTT aggregate,TGFb confirm,HepG2 tox-2,CCL64 TGFb inh,COP TGFb inh
O=c1cc(-c2ccccc2)oc2cc(O)c(O)cc12,-300%,.,.,.,.,.,.,.,.,.
NCCCn1c(C(=O)c2cc(Cl)c(N)c(Cl)c2)c2ccc(C(F)(F)F)cc2[n+]1[O-],.,-54%,-30%,?,-38%,.,.,.,.,.
CCC[C@H](Nc1nc(-c2ccc(NC(=O)NCC)c(OC)c2)ncc1C)c1cccnc1,.,.,-19%,.,.,.,.,.,.,.
COC(=O)c1c(NC(=O)c2ccc([N+](=O)[O-])o2)sc2c1CCN(C(C)C)C2,.,-8%,?,?,20µM*,.,2.6µM*,10µM*,26µM*,36%
COc1ccc(-c2coc3c(C(=O)NCC(C)C)cccc23)c(C)c1,.,-28%,-35%,i,?,.,13µM*,?,?,45%
CCOC(=O)c1ccccc1NC(=O)CSc1ncc(C(=O)OCC)c(N)n1,-3%[10 µM],-9%,-8%,i,4%,-1%,.,.,.,.
CC(C)C[C@H](NC(=O)c1nc[nH]c1C(=O)N[C@@H](CCCCNC(=O)OC(C)(C)C)C(=O)OC(C)(C)C)C(=O)OC(C)(C)C,-18%[10 µM],-11%,-27%,?,18µM*,-16%[9.22 µM],8.2µM*,-20%,21µM*,12%
CCOC(=O)C1CCN(C(c2cccnc2)c2c(NC(=O)c3ccco3)sc(C)c2C)CC1 (stereo unspecified),28%,-53%,?,i,7.9µM*,7.9µM*,21µM*,?,?,18%
COc1ccccc1CN1CCCC(n2cc(C(=O)N3CCCCC3)nn2)C1 (stereo unspecified),.,.,.,i,.,.,.,.,.,.
CC(=O)CSc1nnc2cc(C)c3ccccc3n12,-4%[10 µM],-1%,-1%,i,0%,18%,.,.,.,.
C[C@]12c3[nH]c4cc(-c5ccco5)ccc4c3CCN1C(=O)[C@@H](CC(=O)NCCC1=CCCCC1)C[C@@H]2C(=O)N1CCOCC1,.,3%,0%,?,11µM*,.,?,?,?,50%
CC(=O)OCC1OC(C#CC2=CCCCC2)C=CC1OC(C)=O (stereo unspecified),8%[10 µM],.,.,.,.,.,.,.,.,.
CC1C(=O)C(=O)C=CN1C (stereo unspecified),-4%,.,.,.,.,-6%,.,.,.,.
Cc1ccc(S[C@@H](CCN2CC[C@H](O)CCC2=O)c2ccccc2)cc1,.,-5%,1%,i,?,.,.,.,.,.
COc1ccc(-c2cc(=O)c3ccccc3n2C)cc1,31%[10 µM],4%,5%,i,-12%,-30%,.,.,.,.
Cc1ccc(NCCC(=O)c2cccc([N+](=O)[O-])c2)cc1,13%[10 µM],-73%,10%,i,10µM*,?,23µM*,?,?,19%
